Laboratory results as given in PubChem BioAssay (Tox21).
Activity calls are given as the source filed them. Entries that show only a call come without a potency. Calls come from the whole dose curve; as a rule, active = well fitted curve in the direction sought with a large enough effect in the repeat runs; inconclusive = weak or mixed curves; inactive = flat fitted curve, though single readings scatter.

Experiment: qHTS assay to test for compound auto fluorescence at 460 nm (blue) in HepG2 cell free culture (AID 720685)
Details: Cell-free culture medium, blue autofluorescence 405/460 nm; series mostly up to 91.3 µM
Description: U.S. Tox21 Program National Center for Advancing Translational Sciences [NCATS] NIH Chemical Genomics Center [NCGC] U.S. Environmental Protection Agency [EPA] National Institutes of Environmental Health Sciences [NIEHS] National Toxicology Program [NTP] U.S. Food and Drug Administration [FDA] Tox21 Assay Overview: Compound auto fluorescence often interferes with screening of the compound library against various biological targets and signaling pathways. Some of these compounds may have fluorophoric properties. Such properties may interfere with the assay outputs resulting in false positives and/or negatives. To decrease such complications and ensure the compound activities are relevant in terms of biological response, the Tox21 10K compound library was screened for auto fluorescence. From the fluorophores used as reporter signals in our screening assays, the auto fluorescence equivalencies of compounds against three fluorophores have been evaluated: Triamterene, Fluorescein and Rose Bengal sodium for blue, green and red fluorescence, respectively. The fluorescence intensities were measured using Excitation/Emission wavelengths at 405/460nm, 485/535nm and 540/590nm for blue, green and red labels, respectively. This assay includes the blue fluorescence data.
Tox21 Assay Protocol Summary: 5 uL of culture medium (MEM containing 10% FBS) per well was dispensed into black wall/clear bottom 1536-well plates using a Multidrop Combi Dispenser (ThermoFisher Scientific, Waltham, MA). After 23 nL compound or DMSO vehicle was transferred into assay plate by a pintool work station (Kalypsys, San Diego, CA), fluorescence intensities in the assay plates were measured by an Envision (PerkinElmer, Shelton, CT) plate reader using three labels for measuring blue, green and red fluorescence at […] 460, 535 and 590nm respectively.
With `Cc1ccc(N)c([N+](=O)[O-])c1` the Potency was “inactive”.
With `Nc1cc([N+](=O)[O-])ccc1C(=O)O` the Potency was “inactive”.
In the case of `CC(=O)[C@H]1CC[C@H]2[C@@H]3CC=C4C[C@@H](O)CC[C@]4(C)[C@H]3CC[C@]12C`, the Potency is reported as “inactive”.
For `CCC(=O)O[C@H]1[C@H](O[C@@H]2[C@@H](C)[C@H](O[C@H]3C[C@@](C)(OC)[C@@H](O)[C@H](C)O3)[C@@H](C)C(=O)O[C@H](CC)[C@@](C)(O)[C@H](O)[C@@H](C)C(=O)[C@H](C)C[C@@]2(C)O)O[C@H](C)C[C@@H]1N(C)C`, the Potency was “inactive”.
With `CC(C)[N+](C)(CCOC(=O)C1c2ccccc2Oc2ccccc21)C(C)C` the Potency was “inactive”.
In the case of `NCCN`, the Potency is reported as “inactive”.
In the case of `Clc1ccc(Sc2cc(Cl)c(Cl)cc2Cl)cc1`, the Potency is reported as “inactive”.
For `CCCCCC1C(=O)CCC1CC(=O)OC` (stereo not given), the Potency was “inactive”.
In the case of `CCC(Cc1c(I)cc(I)c(N)c1I)C(=O)O` (stereo not given), the Potency is reported as “inactive”.
For `CC(=O)Oc1ccc(C(c2ccc(OC(C)=O)cc2)c2ccccn2)cc1`, the Potency was “inactive”.
In the case of `Cc1ccc(S(=O)(=O)O)cc1C`, the Potency is reported as “inactive”.
With `NCCS(=O)(=O)O` the Potency was “inactive”.
With `CC/C(=C(/CC)c1ccc(O)cc1)c1ccc(O)cc1` the Potency was “inactive”.
For `c1ccc2c(c1)ccc1ncccc12`, the Potency was “inactive”.
With `C1COCCN1` the Potency was “inactive”.
For `C/C=C/C(=O)N(CC)c1ccccc1C`, the Potency was “inactive”.
In the case of `C=CC(=O)OCCCC`, the Potency is reported as “inactive”.
With `O=C1OC2(c3ccccc31)c1cc(I)c(O)c(I)c1Oc1c2cc(I)c(O)c1I` the Potency was “inactive”.
In the case of `CCCCCCCCCCC(CO)CCCCCCCC` (stereo not given), the Potency is reported as “inactive”.
In the case of `COC(=O)c1ccc(C)cc1`, the Potency is reported as “inactive”.
For `C=CCOC(=O)C(=C)C`, the Potency was “inactive”.
With `CNC[C@H](O)c1ccc(O)c(O)c1` the Potency was “inactive”.
In the case of `O=C(CCCN1CCC(O)(c2ccc(Cl)cc2)CC1)c1ccc(F)cc1`, the Potency is reported as “inactive”.
In the case of `OC[C@@H](O)[C@@H](O[C@@H]1O[C@H](CO)[C@H](O)[C@H](O)[C@H]1O)[C@H](O)[C@@H](O)CO`, the Potency is reported as “inactive”.
In the case of `C[C@]12CC[C@@H]3c4ccc(O)cc4CC[C@H]3[C@@H]1CC[C@@H]2O`, the Potency is reported as “inactive”.
For `C=CCCCCCCCCCC`, the Potency was “inactive”.
With `CC(C)=CCO` the Potency was “inactive”.
For `O=C(O)COCCN1CCN(C(c2ccccc2)c2ccc(Cl)cc2)CC1` (stereo not given), the Potency was “inactive”.
With `O=C1CCc2ccccc2O1` the Potency was “inactive”.
For `CCCCCCCCCCCCCO`, the Potency was “inactive”.
In the case of `c1ccc2c(c1)[nH]c1ccccc12`, the Potency is reported as “inactive”.
For `COc1ccc(-c2coc3cc(O)cc(O)c3c2=O)cc1`, the Potency was “inactive”.
With `O=C(O)c1cc(=O)[nH]c(=O)[nH]1` the Potency was “inactive”.
In the case of `Cc1ccc(C)c(O)c1`, the Potency is reported as “inactive”.
With `CC(=O)O[C@]1(C(C)=O)CC[C@H]2[C@@H]3C=C(C)C4=CC(=O)CC[C@]4(C)[C@H]3CC[C@@]21C` the Potency was “inactive”.
With `C[C@]12CC[C@@H]3c4ccc(O)cc4CC[C@H]3[C@@H]1CC[C@H]2O` the Potency was “inactive”.
In the case of `C[C@]12C=CC(=O)C=C1CC[C@H]1[C@@H]3C[C@@H](O)[C@](O)(C(=O)CO)[C@@]3(C)C[C@H](O)[C@@]12F`, the Potency is reported as “inactive”.
With `OCCNCCO` the Potency was “inactive”.
In the case of `CCCCCCCCCCCCO`, the Potency is reported as “inactive”.
In the case of `CCCCCC=O`, the Potency is reported as “inactive”.
